Active and inactive are the calls of the source.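 How the source made its calls: active means fitted half-maximal effect concentration at or below the top concentration tested; inactive means the rest.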

A short description of the experiment: TCF/LEF reporter activation, dose response, orthogonal assay for GSK3b inhibitor project, cell-based, HEK293T, firefly luciferase, dry powder (AID 624086). Particulars: 24 h; series mostly up to 26 µM.
Consider `Cc1[nH]nc2c1C(c1ccc(Cl)cc1)C1=C(CC(C)(C)CC1=O)N2` (stereo unspecified), for which the result was inactive.

Regarding `Cc1[nH]nc2c1C(c1ccc(C(F)(F)F)cc1)C1=C(CC(C)(C)CC1=O)N2` (stereo unspecified), the compound was called inactive.

For the compound `Cc1[nH]nc2c1C(c1ccsc1)C1=C(CC(C)(C)CC1=O)N2` (stereo unspecified), the compound was called inactive.

With `Cc1[nH]nc2c1C(C1CC1)C1=C(CC(C)(C)CC1=O)N2` (stereo unspecified), the outcome was inactive.

For the compound `CC1(C)CC(=O)C2=C(C1)Nc1n[nH]c(C(F)(F)F)c1C2c1cc(F)ccc1F` (stereo unspecified), the outcome was inactive.

On to `CNC(=O)c1cn(-c2ccccc2)nc1-c1ccc(OC)cc1`, for which the outcome was inactive.

For `Cc1[nH]nc2c1C(c1ccc(F)cc1)C1=C(CC(C)(C)CC1=O)N2` (stereo unspecified), the result was inactive.

For the compound `CC1(C)CC(=O)/C(=C\c2cccc(F)c2C(F)(F)F)C(=Nc2cc(C(F)(F)F)[nH]n2)C1`, the compound was called inactive.

Turning to `COc1ccc(-c2nn(-c3ccccc3)cc2C(=O)N(C)C)cc1`, the call was inactive.

As to `COc1ccccc1C1C2=C(CCCC2=O)Nc2n[nH]c(C)c21` (stereo unspecified), the outcome was inactive.

In the case of `Cc1[nH]nc2c1[C@@H](c1cccs1)C1=C(CC(C)(C)CC1=O)N2`, the result was inactive.

With `COc1cccc(-c2nn(-c3ccccc3)cc2/C=N/O)c1`, the outcome was inactive.

Take `CC(C)COc1ccc(-c2nn(-c3ccccc3)cc2/C=N/O)cc1`: the call was inactive.

For the compound `COc1ccccc1/C=C1\C(=O)CC(C)(C)CC1=Nc1cc(C(F)(F)F)[nH]n1`, the compound was called inactive.

For `COc1ccc(-c2nn(-c3ccccc3)cc2C(=O)O)cc1`, the compound was called inactive.

Take `COc1ccccc1C1C2=C(CC(C)(C)CC2=O)Nc2n[nH]c(C(C)(C)C)c21` (stereo unspecified): the compound was classed as inactive.

For `O/N=C/c1cn(-c2ccccc2)nc1-c1ccccc1`, the result was inactive.

With `COc1ccccc1C1C(C(C)=O)=C(C)Nc2n[nH]c(C)c21` (stereo unspecified), the result was inactive.

As to `CC1(C)CC(=O)C2=C(C1)Nc1n[nH]c(C(F)(F)F)c1C2c1cc(F)ccc1C(F)(F)F` (stereo unspecified), the compound was called inactive.

With `Cc1ccccc1C1C2=C(CC(C)(C)CC2=O)Nc2n[nH]c(C)c21` (stereo unspecified), the compound was classed as inactive.

For the compound `O/N=C/c1cn(-c2ccccc2)nc1-c1ccc(F)cc1`, the outcome was inactive.

In the case of `COc1ccccc1-c1c2c(nc3n[nH]c(C)c13)CCC2=O`, the call was inactive.

With `O/N=C/c1cn(-c2ccccc2)nc1-c1ccc(Cl)cc1`, the compound was classed as inactive.

As to `COc1ccccc1C1C2=C(CC3(CCCCC3)CC2=O)Nc2n[nH]c(C)c21` (stereo unspecified), the result was inactive.

Consider `Cc1cccc(C2C3=C(CC(C)(C)CC3=O)Nc3n[nH]c(C)c32)c1` (stereo unspecified), for which the outcome was inactive.

As to `COc1ccccc1C1C2=C(CC(C)(C)CC2=O)Nc2ccccc21` (stereo unspecified), the result was inactive.

In the case of `COc1ccccc1[C@@H]1C2=C(CC(C)(C)CC2=O)Nc2n[nH]c(C)c21`, the compound was classed as inactive.

As to `Cc1[nH]nc2c1C(c1ccc(F)cc1Cl)C1=C(CC(C)(C)CC1=O)N2` (stereo unspecified), the compound was classed as inactive.

With `Cc1[nH]nc2c1C(c1cccc(F)c1)C1=C(CC(C)(C)CC1=O)N2` (stereo unspecified), the outcome was inactive.

For the compound `Cc1[nH]nc2c1C(c1ccc(Cl)s1)C1=C(CC(C)(C)CC1=O)N2` (stereo unspecified), the compound was classed as inactive.

`Cc1[nH]nc2c1C(c1ccc(Br)cn1)C1=C(CC(C)(C)CC1=O)N2` (stereo unspecified): the call was inactive.

Values taken from PubChem BioAssay AID624086 (Broad Institute, 2012).
